From PubChem BioAssay AID1159580 (chemical genetic matrix, 2015)
Out of some 5,500 compounds screened, about 2,000 (36%) were called active. About 18% were inconclusive and are not listed. Rule as the data show it: active = normalized growth mostly below about 0.91 (no sharp cut-off); inconclusive = no clear call, values can overlap the other calls; inactive = mostly above about 0.92. Some of the results follow.

Experiment: chemical genetic growth profiling, strain panel (AID 1159580);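 also: tested at 20 µM; growth read once vehicle control cultures reached saturation at 30 °C; 1 = growth at the plate median or of vehicle wells; lower values mean less growth of the strain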
Settings: S. cerevisiae deletion strains, growth OD

Measured: normalized growth

C=C1CCC2C(CC2(C)C)C(=C)CC/C1=N\O (stereo not drawn)
active: locus YDL192W, strain arf1, stronger effect = lower value 0.884 | locus YDR162C, strain NBP2, stronger effect = lower value 0.735 | locus YDR318W, strain mcm21, stronger effect = lower value 0.911 | locus YGL078C, strain dbp3, stronger effect = lower value 0.922 | locus YGL086W, strain mad1, stronger effect = lower value 0.923 | locus YGR229C, strain SMI1, stronger effect = lower value 0.738
inactive: locus YAL013W, strain DEP1, stronger effect = lower value 1 | locus YAL021C, strain ccr4, stronger effect = lower value 1.04 | locus YAL026C, strain drs2, stronger effect = lower value 1.01 | locus YAL030W, strain snc1, stronger effect = lower value 1 | locus YBL061C, strain skt5, stronger effect = lower value 0.999 | locus YBR009C, strain hhf1, stronger effect = lower value 0.99 | locus YBR021W, strain FUR4, stronger effect = lower value 0.89 | locus YBR023C, strain chs3, stronger effect = lower value 1.01 | locus YBR171W, strain sec66, stronger effect = lower value 0.993 | locus YBR229C, strain ROT2, stronger effect = lower value 1.02 | locus YBR231C, strain swc5, stronger effect = lower value 1.01 | locus YBR279W, strain paf1, stronger effect = lower value 1.01 | locus YCL011C, strain gbp2, stronger effect = lower value 0.997 | locus YCL016C, strain dcc1, stronger effect = lower value 0.994 | locus YCL029C, strain bik1, stronger effect = lower value 0.983 | locus YCL061C, strain MRC1, stronger effect = lower value 0.992 | locus YCL069W, strain vba3, stronger effect = lower value 1.01 | locus YCR088W, strain abp1, stronger effect = lower value 1 | locus YDL005C, strain med2, stronger effect = lower value 0.994 | locus YDL035C, strain GPR1, stronger effect = lower value 0.87 | locus YDL040C, strain nat1, stronger effect = lower value 0.998 | locus YDL074C, strain BRE1, stronger effect = lower value 0.82 | locus YDL101C, strain DUN1, stronger effect = lower value 0.986 | locus YDL134C, strain PPH21, stronger effect = lower value 1.01 | locus YDL185W, strain tfp1, stronger effect = lower value 0.978 | locus YDR001C, strain nth1, stronger effect = lower value 1 | locus YDR069C, strain doa4, stronger effect = lower value 0.995 | locus YDR101C, strain arx1, stronger effect = lower value 0.947 | locus YDR137W, strain rgp1, stronger effect = lower value 0.949 | locus YDR150W, strain NUM1, stronger effect = lower value 1.03 | locus YDR159W, strain sac3, stronger effect = lower value 0.977 | locus YDR195W, strain ref2 1.01 | locus YDR297W, strain sur2, stronger effect = lower value 1.01 | locus YDR334W, strain swr1, stronger effect = lower value 1 | locus YDR335W, strain msn5, stronger effect = lower value 1 | locus YDR388W, stronger effect = lower value 0.964 | locus YDR392W, strain spt3, stronger effect = lower value 0.839 | locus YDR502C, strain sam2, stronger effect = lower value 0.927 | locus YEL003W, strain gim4, stronger effect = lower value 1 | locus YEL037C, strain rad23, stronger effect = lower value 0.993 | locus YEL061C, strain CIN8 (second series), stronger effect = lower value 1.01 | locus YEL061C, strain CIN8, stronger effect = lower value 1.01 | locus YER015W, strain faa2, stronger effect = lower value 1.01 | locus YER016W, strain bim1, stronger effect = lower value 1 | locus YER110C, stronger effect = lower value 1.02 | locus YER111C, strain swi4, stronger effect = lower value 1 | locus YER155C, strain BEM2 (second series), stronger effect = lower value 1 | locus YER155C, strain BEM2, stronger effect = lower value 0.992 | locus YER167W, strain BCK2, stronger effect = lower value 0.915 | locus YFR010W, strain ubp6, stronger effect = lower value 1 | locus YGL167C, strain pmr1, stronger effect = lower value 0.996 | locus YGL173C, strain kem1, stronger effect = lower value 1 | locus YGL227W, strain vid30, stronger effect = lower value 1 | locus YGL240W, strain doc1, stronger effect = lower value 1 | locus YGL248W, strain PDE1, stronger effect = lower value 1.02 | locus YGL253W, strain hxk2, stronger effect = lower value 1 | locus YGR078C, strain PAC10, stronger effect = lower value 0.954 | locus YGR135W, strain pre9, stronger effect = lower value 0.924 | locus YGR252W, strain gcn5, stronger effect = lower value 0.799 | locus YHR013C, strain ard1, stronger effect = lower value 1.04 | locus YHR027C, strain rpn1, stronger effect = lower value 0.999 | locus YHR030C, strain SLT2, stronger effect = lower value 0.983 | locus YHR079C, strain IRE1 (second series), stronger effect = lower value 0.962 | locus YHR094C, strain hxt1, stronger effect = lower value 0.998 | locus YHR129C, strain ARP1, stronger effect = lower value 0.992 | locus YHR142W, strain chs7, stronger effect = lower value 1 | locus YHR200W, strain rpn10, stronger effect = lower value 0.971 | locus YIL066C, strain RNR3, stronger effect = lower value 0.908 | locus YIL073C, strain SPO22, stronger effect = lower value 1.08 | locus YIL125W, strain kgd1, stronger effect = lower value 0.993 | locus YIR030C, strain dcg1, stronger effect = lower value 0.993 | locus YJL092W, strain hpr5, stronger effect = lower value 0.996 | locus YJL095W, strain BCK1 (second series), stronger effect = lower value 1 | locus YJL095W, strain BCK1, stronger effect = lower value 0.843 | locus YJL115W, strain asf1, stronger effect = lower value 0.998 | locus YJL129C, strain trk1, stronger effect = lower value 0.994 | locus YJL134W, strain LCB3, stronger effect = lower value 1.01 | locus YJL154C, strain vps35, stronger effect = lower value 1 | locus YJL164C, strain tpk1, stronger effect = lower value 1 | locus YJL166W, strain qcr8, stronger effect = lower value 1.01 | locus YJL168C, strain set2, stronger effect = lower value 0.998 | locus YJL187C, strain SWE1 (second series), stronger effect = lower value 0.973
